# The list is not random: actives were taken first. Their share in the collection is about 1.4%.
# PTK2B oligo ant = antagonists of Pyk2 self-association, primary screen, Q293 cells, FERM NanoBiT luminescence, HTS; Protein-tyrosine kinase 2-beta (Homo sapiens), Q14289; stronger effect = lower value; z-score (the deposit names both 25 µM and 10 µM); hit rate 0.83% among 99,000; AID 1347419, 2020;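 active = Z-score of -3 or lower, scaled per plate to the spread of control and sample wells; inactive = z-score above -3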;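 note: negative z-score means lost luminescence so less FERM oligomerization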
# Target sequence (Q14289 whole entry, looked up): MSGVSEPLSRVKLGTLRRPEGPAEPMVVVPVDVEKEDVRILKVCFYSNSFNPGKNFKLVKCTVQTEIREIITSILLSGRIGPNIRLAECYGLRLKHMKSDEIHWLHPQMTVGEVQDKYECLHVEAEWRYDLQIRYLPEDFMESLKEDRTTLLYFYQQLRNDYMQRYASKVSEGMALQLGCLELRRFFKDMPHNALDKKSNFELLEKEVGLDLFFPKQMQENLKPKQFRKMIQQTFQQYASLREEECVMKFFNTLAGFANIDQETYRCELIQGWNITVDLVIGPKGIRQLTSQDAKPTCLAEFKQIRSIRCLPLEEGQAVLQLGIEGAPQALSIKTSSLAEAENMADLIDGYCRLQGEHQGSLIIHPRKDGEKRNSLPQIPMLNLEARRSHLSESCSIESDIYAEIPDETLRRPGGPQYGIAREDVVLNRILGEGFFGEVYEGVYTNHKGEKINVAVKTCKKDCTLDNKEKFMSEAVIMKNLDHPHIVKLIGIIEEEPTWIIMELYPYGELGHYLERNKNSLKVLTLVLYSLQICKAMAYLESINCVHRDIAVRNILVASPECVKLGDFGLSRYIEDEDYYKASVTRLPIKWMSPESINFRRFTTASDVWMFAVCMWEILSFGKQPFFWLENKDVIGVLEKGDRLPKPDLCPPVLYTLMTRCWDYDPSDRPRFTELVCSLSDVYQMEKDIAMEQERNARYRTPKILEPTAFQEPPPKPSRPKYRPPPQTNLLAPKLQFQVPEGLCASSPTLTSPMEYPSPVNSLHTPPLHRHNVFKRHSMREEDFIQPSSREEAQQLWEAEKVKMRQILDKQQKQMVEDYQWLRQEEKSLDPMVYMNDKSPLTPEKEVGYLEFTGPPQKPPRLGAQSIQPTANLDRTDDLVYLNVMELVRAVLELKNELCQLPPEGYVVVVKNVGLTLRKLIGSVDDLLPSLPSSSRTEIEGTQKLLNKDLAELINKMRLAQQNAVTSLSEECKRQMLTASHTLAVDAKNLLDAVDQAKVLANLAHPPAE
# Phagocyt inh = inhibitors of macrophage phagocytosis, primary screen, imaging, J774A.1 cells, IgG beads; J774A.1 macrophage IgG-bead phagocytosis; inhibition, % at 5 µM; hit rate 0.07% among 110,000;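 active = inhibition above the mean of the plate negative controls plus 5 SD, cut at about 13% in these data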;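 note: phagocytic index as fraction of beads internalized from green versus red external bead signal; plate controls were DMSO negative control for no effect and cytochalasin-D positive control for full effect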
# HUVEC tox IL1B = cytotoxicity in IL-1B stimulated HUVEC, primary screen, cytotoxicity control for IL-1B NFkB translocation project, imaging, Hoechst nuclear count, IL-1B stimulus; HUVEC cell count loss; cell count reduction, % at 2 µM; hit rate 0.41% among 94,000; AID 845, 2007;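 active = cell count reduction more than 3 SD above the screen-wide mean, cut at about 70% in these data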;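 note: normalized per plate to untreated control cells as the no-loss baseline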
# IL1B NFkB inh = inhibitors of IL-1B driven NFkB p65 nuclear import, primary screen, imaging, HUVEC, IL-1B stimulus, high-content imaging; HUVEC IL-1B NFkB p65 nuclear translocation imaging; inhibition, % at 2 µM; hit rate 0.43% among 94,000; AID 796, 2007;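 active = inhibition above about 30% together with a positive call from visual inspection of the well image, limit read from the data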;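 note: nuclear over cytoplasmic p65 intensity ratio measured by imaging; 0% = IL-1B stimulated DMSO wells and 100% = unstimulated DMSO wells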
# IL1B NFkB pot = enhancers of NFkB p65 translocation in HUVEC – imaging, IL-1B stimulus, high-content imaging, primary screen | HUVEC IL-1B NFkB p65 nuclear translocation imaging | activation, % at 2 µM | hit rate 0.3% among 94,000;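 active = activation above 40%, about the mean plus 3 SD, also judged a hit on visual image review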;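 note: percent activation is computed from the nuclear over cytoplasmic p65 intensity ratio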
# Numbers without * were called inactive; ? = inconclusive; . = not tested or not shown; ! = not confirmed by another sample; [ ] = another dose, or the depositor's remark.
SMILES,PTK2B oligo ant,Phagocyt inh,HUVEC tox IL1B,IL1B NFkB inh,IL1B NFkB pot
COc1cccc(OC)c1C(=O)NN1CCCCC1,0.62,-1,-30,-3,3
Cc1ccc(S(=O)(=O)N2CCOCC2)cc1NC(=O)Cn1ccsc1=N,1.1,-1,-4,-40,40*
N#Cc1c(SCc2cccc(Cl)c2)sc(C(=O)c2ccccc2)c1N,1.4,-1,-19,1,-1
Cc1cc(N2CCOCC2)cc(C)[n+]1[O-],2.2,-1,-31,-40,40*
O=C(Nc1cccnc1)Nc1ccccc1Cl,0.89,2,-8,6,-6
Oc1ccccc1N=Nc1nc(-c2ccccc2)c(-c2ccccc2)[nH]1,-3.8*,-1,4,1,-1
CCOC(=O)c1cnn(-c2ncnc3c2oc2ccccc23)c1N,0.71,0,.,.,.
CC(C)(C)c1ccc(S(=O)(=O)Nc2cccnc2)cc1,0.48,-3,.,.,.
CC1CCCC(C)N1C(=O)c1cccc2c1-c1ccccc1/C2=N/O (stereo not drawn),-3.3*,.,4,9,-9
COc1ccc2nc(C)cc(SCC(=O)O)c2c1,0.13,-1,18,40*!,-1
CC(C)C(=O)Nc1nc(-c2ccccc2)ns1,-0.58,.,-2,-12,12
CCC/C(O)=C1\C(=O)CC(c2ccccc2)CC1=NC(C)C(=O)O (stereo not drawn),.,-2,.,.,.
CCOC(=O)C1=C(N)Oc2ccc3ccccc3c2C1c1cccnc1 (stereo not drawn),-3.1*,.,31,15,-15
CCC1C(=O)Nc2nc(-c3ccccc3)c(-c3ccccc3)n2N=C1C (stereo not drawn),-0.53,-1,13,-120,120*
O=C(NC1CCCC1)C(c1ccccc1)N(C(=O)c1ccno1)c1ccccc1 (stereo not drawn),-1.9,.,73*,46*,-46
CCOc1ccc(NC(=O)c2cccc3c2C(=O)N(CCOC)C3)cc1,-1.8,-2,-19,10,-10
Cc1ccc(C2CC2C(=O)NNC(=S)Nc2cccc(Cl)c2)cc1 (stereo not drawn),-1.4,.,71*,6,-6
COc1ccc(-c2cc(-c3cccs3)nc3sc(C#N)c(N)c23)cc1,.,7,.,.,.
CCOC(=O)Cn1c(-c2cccnc2Cl)nc2cc(C)c(C)cc21,-0.84,-2,-17,8,-7
Cc1ccc(C(=O)N2CCN3C(=O)c4ccccc4C23c2ccc(Cl)cc2)cc1 (stereo not drawn),-1.4,1,-123,-16,16
Cc1cc(C)cc(OC(C)c2ccnc3nc(/N=C/N(C)C)nn23)c1 (stereo not drawn),0.64,0,-61,-3,3
CC(C)OC(=O)Cn1nnc2c(cnn2-c2ccccc2)c1=O,1,.,-15,-17,17
COC(=O)c1[nH]c2ccc(C)cc2c1NC(=O)CCN1CCN(Cc2ccc3c(c2)OCO3)CC1,1.5,-1,-16,6,-6
COCCNC(=O)c1ccccc1NC(=O)c1ccc(OC)c(OC)c1,-0.12,0,.,.,.
O=C(Nc1ccc2c(c1)OCO2)NC1CCN(Cc2ccccc2)CC1,2,28*[artifact],8,0,0
SMILES,PTK2B oligo ant,Phagocyt inh,HUVEC tox IL1B,IL1B NFkB inh,IL1B NFkB pot
O=S(=O)(NCc1cccnc1)c1ccc(Cl)s1,1.5,.,90*,59*,-59
CC(C)NC(=O)c1nc2ccccc2s1,0,2,74*,3,-3
O=C(NC1CCCC1)C(c1ccccc1)N(C(=O)c1ccno1)c1cccnc1 (stereo not drawn),-0.61,1,-8,-31,31
Cn1c2ccc(F)cc2c2ncn(Cc3ccco3)c(=O)c21,0.74,-1,-4,32*,-32
O=c1[nH]c(/C=C/c2ccccc2[N+](=O)[O-])nc2ccccc12,.,-9,.,.,.
COc1cc2nc(-c3ccc(Br)o3)oc(=O)c2cc1OC,-2.1,95*,-46,-15,15
CCN(CC)c1ccc2cc(-c3nc4ccccc4n3C)c(=O)oc2c1,-1.4,4,59,34*,-34
Cc1cc2c3c(c1)C1(SCC(=O)N1c1ccc(F)cc1)C(=O)N3C(C)(C)CC2C (stereo not drawn),-1.9,-1,-12,34*,-34
CCCSc1nsc(NC(=O)C(c2ccccc2)c2ccccc2)n1,-3.1*,0,-48,-6,6
Clc1ccc(-c2nnc(SCc3ccon3)o2)c(Cl)c1,0.31,.,70*,4,-4
Cc1cc(NC(=O)c2cccc3ccccc23)cc(C)c1OCC(=O)N1CCOCC1,0.25,-2,-8,19,-19
CCc1cccc(NC(=O)CN(c2ccc(OC)cc2)S(=O)(=O)c2c(C)n[nH]c2C)c1,-3.2*,1,-35,-56,?
O=C(Nc1ccccc1)c1cccc(C(F)(F)F)c1,.,-5,.,.,.
C=CCN1CCN(c2ccncc2S(=O)(=O)N2CCOCC2)CC1,-0.14,-2,19,-6,6
CCOC(=O)N1CCC(N2C(=O)c3ccccc3C2Nc2ccccc2)CC1 (stereo not drawn),.,0,-18,4,-4
Cc1ccc(-c2n[nH]c(=S)n2/N=C/c2c(C)nn(-c3ccccc3)c2C)cc1,.,-11,.,.,.
COC(=O)c1ccc2c(=O)n(CCCCCC(=O)NCc3ccc4c(c3)OCO4)c(=O)[nH]c2c1,0.22,3,90*,25,-25
CC(C)c1ccc(CC(C)C2C3=C(CCCC3=O)OC3=C2C(=O)CCC3)cc1 (stereo not drawn),-4.2*,1,2,-6,6
Cc1cc(=O)c2cccc(Br)c2[nH]1,-0.92,.,90*,30*,-30
Cc1ccc(-c2nc(NC(=O)c3nn(C)cc3[N+](=O)[O-])sc2C)cc1C,-2.3,-1,66,45*,-45
CC1CCCCC1NC(=O)COC(=O)c1ccc(N(C)C)cc1 (stereo not drawn),-3.1*,0,-1,-19,19
COc1cc2c(cc1OC)C1(Nc3c-2c(-c2ccccc2)nn3-c2ccccc2)C(=O)Nc2ccccc21 (stereo not drawn),-3.2*,-1,-22,-10,10
CC(=O)c1cccc(NC(=O)Nc2ccc3c(c2)N(C)C(=O)CS3)c1,-3.3*,0,16,-24,24
CN(Cc1ccccc1)C(=O)c1ccccc1NC(=O)c1ccco1,0.19,.,88*,-42,42*
C=CCOC(=O)C1=C(C)NC(SC)=C(C#N)C1c1cccs1 (stereo not drawn),-2.4,.,-20,10,-10
Cc1ccc(-n2ncc3c(NCC4CCCO4)ncnc32)c(C)c1 (stereo not drawn),-0.62,-2,-23,6,-6
Cc1ccc(S(=O)(=O)Nc2cc(C(=O)NCCN(C)C)ccc2N2CCCCC2)cc1,-0.26,0,-9,-6,6

# Screens (PubChem)
